# From PubChem
# Sampled rows, rich in hits. Any-hit rate of the full collection: about 32%.
# CYP2C19 inhib: blocks human cytochrome P450 2C19; CYP2C19 Supersomes, luciferin-H EGE luminescence, 30 min; inhibition, % at 5 µM; 21% of 96,000 active;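 active = CYP2C19 inhibition above a set limit at 5 µM in the primary screen, cut at about 50% in these data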;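 note: plate controls were negative control wells for no effect and 2.5 mM tranylcypromine positive control for full effect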
# PostGolgi ctrl: yeast control strain growth, post-Golgi counter-screen; efflux-deficient yeast background strain, growth absorbance A615, 16 h; inhibition, % at 10 µM; 5% of 98,000 active
# CYP2C19 act: increases human CYP2C19 enzyme activity | P33261 | recombinant CYP2C19, luciferin-H EGE luminescence; hits give high values; 0 = fully inhibited enzyme, 1 = untreated enzyme | activation factor at 5 µM | 96,000 tested, under 10 active | AID 1025;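 active = activation factor of at least 2 at 5 µM in the primary screen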;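 note: 0 = wells with 2.5 mM tranylcypromine and 1 = vehicle-only wells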
# PostGolgi yeast: growth inhibition of a yeast mutant, post-Golgi transport screen; post-Golgi transport phenotypic cell assay; inhibition, % at 10 µM; 0.9% of 98,000 active;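 note: yeast cells grown in 1536-well plates; yeast grown about 18 h at 30C before absorbance read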
# CYP2C9 inhib: human CYP2C9 inhibition. P11712. CYP2C9 Supersomes, luciferin-H conversion, luminescence. inhibition, % at 5 µM. 20% of 96,000 active;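 active = blocking of liver enzyme CYP2C9 beyond about 50% at 5 µM, limit read from the data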
# Target sequence (P11712 whole entry, looked up): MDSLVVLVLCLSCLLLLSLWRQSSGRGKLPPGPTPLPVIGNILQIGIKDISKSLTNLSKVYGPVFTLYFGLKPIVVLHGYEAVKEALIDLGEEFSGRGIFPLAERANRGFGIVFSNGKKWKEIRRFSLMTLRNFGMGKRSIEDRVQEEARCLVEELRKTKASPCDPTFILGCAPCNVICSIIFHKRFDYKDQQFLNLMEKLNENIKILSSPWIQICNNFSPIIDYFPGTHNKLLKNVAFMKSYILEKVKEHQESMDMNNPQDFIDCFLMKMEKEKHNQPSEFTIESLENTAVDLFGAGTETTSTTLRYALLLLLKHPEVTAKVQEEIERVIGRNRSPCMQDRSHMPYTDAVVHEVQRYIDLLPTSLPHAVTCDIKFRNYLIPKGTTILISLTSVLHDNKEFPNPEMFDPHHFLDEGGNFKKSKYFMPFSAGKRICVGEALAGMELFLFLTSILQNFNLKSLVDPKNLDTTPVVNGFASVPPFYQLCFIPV
# CYP2C9 act: increases human cytochrome P450 2C9 activity; activation factor at 5 µM; AID 1024; 1.4% of 96,000 active; recombinant CYP2C9, luciferin-H conversion, luminescence; hits give high values; factor 1 = untreated enzyme, 0 = blocked; P11712;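 active = activation factor of 2 or more for CYP2C9 at a 5 µM dose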;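 note: 0 = sulfaphenazole-blocked wells and 1 = vehicle-only wells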
# Active calls of the source: *; . = not tested or not shown. Cut-off read from the data, not from the text of the source, unless noted: active = inhibition above about 30%; inactive = the rest.
SMILES,CYP2C19 inhib,PostGolgi ctrl,CYP2C19 act,PostGolgi yeast,CYP2C9 inhib,CYP2C9 act
CCOC(=O)C1=C(O)/C(=C/c2ccc(CNC(=O)C(=O)Nc3ccc(C)cc3)o2)N=C1C,66*,1,0.3,-11,90*,0.1
CCOc1ccc(C2C(C(=O)c3ccco3)=C(O)C(=O)N2Cc2cccnc2)cc1 (configuration not stated),-5,1,1.1,-1,29,0.7
CC(C)CN(C(=O)COC(=O)C12CC3CC(CC(O)(C3)C1)C2)C1CCS(=O)(=O)C1 (configuration not stated),5,8,0.9,-1,-1,1
Cc1cc2c3c(ccc(C)c3n1)N=CN2c1ccccc1,39,8,0.6,-4,56*,0.4
O=S(=O)(c1ccccc1)n1nc(-c2ccccc2)nc1NCc1ccco1,29,36*,0.7,2,40,0.6
CC(C)Oc1ccc(C(=O)N(Cc2ccco2)C2CCS(=O)(=O)C2)cc1 (configuration not stated),7,0,0.9,-2,-1,1
O=C(Nc1cccc(Cl)c1)OCc1cn(-c2ccc(Cl)cc2)nn1,.,0,.,-3,.,.
COc1ccc(C(=O)CSc2nnc(-c3cccs3)n2-c2ccccc2)cc1,20,11,0.8,-7,44,0.6
CCc1ccccc1N(CC(=O)N1CCN(c2ccccc2)CC1)S(C)(=O)=O,14,14,0.9,-2,0,1
COC(=O)C(CCCCN1C(=O)C2C3C=CC(C3)C2C1=O)N1C(=O)C2C3C=CC(C3)C2C1=O (configuration not stated),47,11,0.5,-3,59*,0.4
Fc1ccc(C2CC(c3ccccc3)n3ncnc3N2)cc1 (configuration not stated),88*,4,0.1,5,22,0.8
CC(C)=C1C2CC2C2C(C(=O)O)C12 (configuration not stated),0,22,1,-1,7,0.9
Cc1onc(-c2ccccc2Cl)c1C(=O)N/N=C(\N)COc1ccc(Cl)cc1,0,22,1,-7,34,0.7
COC(=O)Cn1c(C)nc2c(sc3nc(C)cc(C)c32)c1=O,15,1,0.9,-1,19,0.8
O=C(Nc1cccc(C(F)(F)F)c1)c1cc(-c2cccs2)on1,-6,11,1.1,8,-147,2.5*
COc1ccc(C2C(C(=O)O)CC(=O)N2C2CCCCC2)cc1 (configuration not stated),-5,6,1.1,-1,20,0.8
Cc1ccc(C2CN(C)C3(C(=O)Nc4ccccc43)C23COc2ccccc2C3=O)cc1 (configuration not stated),44,80*,0.6,-5,45,0.6
CCOC(=O)N1CCC(NS(=O)(=O)c2cc(Br)cnc2N)CC1,36,4,0.6,0,79*,0.2
O=C(c1ccccc1)[C@H]1[C@H](c2ccccc2)[C@@]2(N=C(c3ccccc3)OC2=O)C2c3ccccc3C=NN21 (some centres not stated),22,4,0.8,-8,14,0.9
CC(=O)c1cccc(N(C(=O)c2cnccn2)C(C(=O)NCc2ccccc2)c2ccco2)c1 (configuration not stated),53*,12,0.5,18,23,0.8
CCOC(=O)N1CCN(C(=O)CN(Cc2ccc(Cl)cc2)S(=O)(=O)c2ccc(C)cc2)CC1,96*,26,0,1,90*,0.1
O=C(c1ccc2c(c1)OCO2)N1CCN(c2ccc(Cl)cc2)CC1,97*,6,0,8,89*,0.1
Cc1nn(Cc2ccccc2)c2c1C(c1ccncc1)C(C#N)=C(N)O2 (configuration not stated),92*,.,0.1,.,100*,0
CCOC(=O)c1c(C)nc(-c2ccccc2)nc1N,82*,1,0.2,23,67*,0.3
N#Cc1ccccc1Cn1c(=O)n(C2CCCC2)c(=O)c2ccccc21,86*,30*,0.1,5,96*,0
COc1cc(C(=O)NCCC(=O)NCCN2CCOCC2)cc(OC)c1OC,-12,7,1.1,8,-1,1
CN(CCCC(=O)Nc1ccncc1)S(=O)(=O)c1ccc(Cl)cc1,98*,19,0,4,99*,0
COc1cc(C2c3c(oc4ccccc4c3=O)C(=O)N2Cc2ccncc2)ccc1O (configuration not stated),47,5,0.5,-3,73*,0.3
